Data published in PubChem BioAssay AID463173 (ICCB-Longwood Screening Facility, Harvard Medical School, 2010).
The whole screen tested about 52,000 compounds, of which about 4,300 (8.3%) were called active. The full list was thinned out, with actives kept by preference. A number with no mark means an inactive call. Rule as the data show it: active = survival mostly below about 52% (no sharp cut-off); inactive = mostly above about 56%.

Each compound was assayed on DeltatarO mutant (assay: S. aureus survival, RN4220 and DeltatarO strains – OD600, teichoic acid synthesis inhibitors, primary screen (AID 463173)). Conditions: S. aureus RN4220 wild type/DeltatarO growth, OD600, 18 h, stronger effect = lower value, screened at 18.75 µg/mL (by protocol).

Row | SMILES | survival
1 | Cc1ccc(NC(=O)Cc2csc(C)n2)c(C)c1 | 40% (active)
2 | CCCCCOc1ccccc1CN1C(=O)C(=O)c2cc(C)ccc21 | 151%
3 | O=C(c1cc2ccccc2oc1=O)N(Cc1cccs1)Cc1cccs1 | 48%
4 | CC(CNC(=O)CN1C(=O)c2cccnc2Oc2ccc(Cl)cc21)c1ccccc1 (stereo not drawn) | 90%
5 | Cc1cccc2c1-c1sc(C(=O)N3CCN(c4cccc(Cl)c4)CC3)cc1CO2 | 66%
6 | O=C1c2ccccc2C(=O)C1(O)N1CCOCC1 | 85%
7 | CC1=C(C(=O)Nc2cccc(Cl)c2C)C2(CCCCCC2)OC1=O | 0% (active)
8 | CC(NC(=O)C(=O)Nc1c2c(nn1-c1ccc(F)cc1)CSC2)c1ccccc1 (stereo not drawn) | -2% (active)
9 | COC(=O)c1scc(-c2ccc(C)cc2)c1S(=O)(=O)Nc1cc(C)ccc1OC | 75%
10 | COc1ccc(NC(=O)Cn2c(=O)n(CCCC(=O)NCCc3ccc(C)cc3)c(=O)c3ccccc32)cc1Cl | 97%
11 | Fc1ccc(-c2cn3cc(Cc4ccc(Cl)cc4)sc3n2)cc1 | 55%
12 | Cc1cc(C)c2nc(NC(=O)c3ccc(S(=O)(=O)N4CCCC4)cc3)sc2c1 | 102%
13 | COc1ccc(C)cc1NCc1nnc2n1CCCCC2 | 20% (active)
14 | COc1ccc(CCNC(=O)c2ccc3c(c2)N(Cc2ccc(F)cc2)C(=O)c2ccccc2S3(=O)=O)cc1OC | 104%
15 | CCC(NC(=O)Nc1ccc(OC)c(OC)c1)c1c(-n2cccc2)sc2c1CCN(C)C2 (stereo not drawn) | 65%
16 | CCc1ccc(NC(=O)CN2C(=O)CCSc3ccccc32)cc1 | 86%
17 | O=C(Nc1ccc(-c2nc3cc(NC(=O)c4ccccc4F)ccc3o2)cc1)c1ccccc1F | 90%
18 | Cc1ccccc1-c1noc(-c2nnn(-c3ccccc3C)c2N)n1 | 94%
19 | CN(C)c1ccc(CNC(=O)c2ccc(NC(=O)c3nsc4ccccc34)cc2)cc1 | 84%
20 | CCc1nnc(NC(=O)CSc2nc3c([nH]c4ccccc43)c(=O)n2-c2ccc(F)cc2)s1 | 84%
21 | CCSc1nnc2c(n1)OC(c1ccc(C)s1)Nc1ccccc1-2 (stereo not drawn) | 71%
22 | COc1ccc(-c2nc3ccc(NS(=O)(=O)c4ccc(Cl)cc4)cc3o2)cc1 | 23% (active)

Row | SMILES | survival
23 | CSc1ccc(CCNc2ncnc3onc(C)c23)cc1 | 98%
24 | CC(C)c1noc(-c2ccccc2OCC(=O)Nc2ccccc2[N+](=O)[O-])n1 | 44% (active)
25 | COc1cccc(N2CCN(C(=O)CCn3nc(C)c(S(=O)(=O)N4CCCC4)c3C)CC2)c1 | 92%
26 | Cc1ccc(NC(=O)c2ccc(N(Cc3ccccc3)S(C)(=O)=O)cc2)cc1 | 64%
27 | O=C(CN1c2ccccc2S(=O)(=O)c2ccccc21)Nc1ccccc1Cl | 57%
28 | O=C(Nc1nccs1)c1cccc(C(=O)Nc2nccs2)c1 | 98%
29 | CCCn1c(N2CCN(C(=O)Nc3ccc(OC)cc3)CC2)nc2ccccc21 | 104%
30 | CCCCCn1c(=O)[nH]c2cc(C(=O)N3CCN(c4cccc(C(F)(F)F)c4)CC3)ccc2c1=O | 66%
31 | COc1cccc(NC(=O)CCS(=O)(=O)c2ccc3c(c2)oc(=O)n3C)c1 | 89%
32 | COc1cccc(Cn2c(=O)n(CCc3ccccc3)c(=O)c3c2c2cc(OC)ccc2n3C)c1 | 81%
33 | COc1ccc(NC(=O)Cn2c(=O)n(-c3ccc(CC(=O)NCC4CCCO4)cc3)c(=O)c3ccccc32)c(OC)c1 (stereo not drawn) | 102%
34 | CCCSc1ncnc2c1c(-c1ccccc1)cn2-c1ccccc1OC | 2% (active)
35 | Cc1ccc(-n2c(-c3ccc(Br)cc3)nc3c(cnn3-c3ccccc3)c2=O)cc1 | 39% (active)
36 | Cc1ccc(NC(=O)C2CCC(CNS(=O)(=O)c3ccc4c(c3)C(C)(C)C(=O)N4C)CC2)cc1 (stereo not drawn) | 67% (active)
37 | CCCN(C(=O)C1CC1)c1nnc(-c2ccc(Cl)cc2)s1 | 79%
38 | Cc1ccc(NC(=O)C2CCN(C(=O)c3sc4nc[nH]c(=O)c4c3C)CC2)cc1F | 89%
39 | CN(C)c1ccc(C(CNS(=O)(=O)c2ccc(Cl)cc2)N2CCCC2)cc1 (stereo not drawn) | 0% (active)
40 | COc1ccc(NC(=O)CCc2c(C)nn(-c3ccc(N4CCCCC4)nn3)c2C)cc1Cl | 87%
41 | CCOc1ccccc1C(=O)N1CCN(CCc2ccccn2)CC1 | 67% (active)
42 | CCS(=O)(=O)N1CCc2cc(C(=O)NCc3ccccc3Cl)ccc21 | 89%
43 | CCCCCNc1nc2c(-c3ccccc3)nnn2c2ccccc12 | 80%
44 | OCc1cnc(SCc2ccc(F)cc2)n1Cc1ccc(F)cc1 | 88%

Row | SMILES | survival
45 | COc1ccccc1C(=O)Nc1nc(-c2ccccc2)ns1 | 45% (active)
46 | COc1ccc(CNC(=O)CCNS(=O)(=O)c2ccc3c(c2)CCCC(=O)N3)cc1 | 119%
47 | COc1ccc(Cn2ccnc2SCC(=O)Nc2nc3ccccc3s2)cc1 | 84%
48 | CC1=C(C(=O)Nc2ccc(C)cc2C)C(c2cccn2C)n2ncnc2N1 (stereo not drawn) | 91%
49 | CCOCCCn1c(SCC(=O)OCC)nc2c(sc3ccccc32)c1=O | 124%
50 | Cc1ccc(C)c(N2C(=O)N(Cc3cccc(C(F)(F)F)c3)c3ccccc3S2(=O)=O)c1 | 88%
51 | CCN(C1CCCCC1)S(=O)(=O)c1cccc(S(=O)(=O)N2CCCC2)c1 | 70%
52 | CCC(C(=O)NC1CCCC1)N(C(=O)c1snc(C(N)=O)c1N)c1ccccc1 (stereo not drawn) | 73%
53 | O=C1c2[nH]nc(-c3ccccc3O)c2C(c2ccccc2F)N1Cc1cccnc1 (stereo not drawn) | 87%
54 | CCc1ccc(NCc2cc3cc4c(cc3n(CC(=O)Nc3ccc(C)cc3)c2=O)OCO4)cc1 | 89%
55 | CCC(=O)N1c2ccc(S(=O)(=O)CCC(=O)NCc3ccccc3OC)cc2CC1C (stereo not drawn) | 90%
56 | Oc1c(C(c2ccccc2F)N2CCC3(CC2)OCCO3)sc2nc(-c3ccco3)nn12 (stereo not drawn) | 102%
57 | COc1cc2[nH]c(=O)n(CCCCCC(=O)N3CCN(c4cccc(C(F)(F)F)c4)CC3)c(=O)c2cc1OC | 83%
58 | Cc1ccc(CNC(=O)CCC(=O)N2CC3CCCN3c3ccccc32)cc1 (stereo not drawn) | 83%
59 | O=C(Nc1ccccc1F)NC1CCN(Cc2nnnn2Cc2ccc(F)cc2)CC1 | 96%
60 | Cc1cc2c(C)nc3ccc(C(=O)O)cc3c2o1 | 71%
61 | O=C(O)c1ccccc1NC(=O)N1c2ccccc2Sc2ccccc21 | 40% (active)
62 | O=C(NCc1cccc(F)c1)c1ccc(CS(=O)c2ccccc2Cl)o1 (stereo not drawn) | 68%
63 | CCC1CCCCN1CCCNC(=O)c1cc2c(Cl)nc3ccc(C)cc3c2s1 (stereo not drawn) | 67%
64 | Cc1c(CC(=O)NCCc2ccccc2F)c(=O)oc2cc(O)c(Cl)cc12 | 59%
65 | CCC(C(=O)NCc1ccccc1OC)n1nc(C)n2c(cc3sccc32)c1=O (stereo not drawn) | 82%
66 | Cc1cc(N2CCCCC2)nc2ccc(NC(=O)c3ccc(F)cc3)cc12 | 51%

Row | SMILES | survival
67 | CC(C)(C)c1nn(-c2ccccc2)c2[nH]c(=O)c(CNc3ccc4c(c3)OCO4)cc12 | 86%
68 | Cc1nn(-c2ccccc2)c(-n2cccc2)c1C(=O)NCc1ccccc1Cl | 2% (active)
69 | Cc1cc(NC(=O)Nc2csc3c2CCCC3)ccc1Br | 44%
70 | Cc1cc(Cl)ccc1OCC(=O)N1CCC(c2nc3ccccc3s2)CC1 | 21% (active)
71 | COc1cccc(C(=O)NC(=S)NCc2ccco2)c1 | 93%
72 | O=C(NCc1ccc(F)cc1)C(=O)Nc1ccc2nc3n(c(=O)c2c1)CCCCC3 | 94%
73 | COc1ccc(N(CC(C)C)S(=O)(=O)c2nnc(NC(=O)c3ccco3)s2)cc1 | 41% (active)
74 | Cc1ccccc1C(=O)OCc1cc(=O)n2nc(-c3cccs3)sc2n1 | 117%
75 | Cc1cccc(C)c1OCCSc1nc2ccccc2n1CC(=O)O | 83%
76 | CC(C)(C)C1CCc2nc(NC(=O)COc3ccc(F)cc3)sc2C1 (stereo not drawn) | 115%
77 | COCC[N+]1(C)CCCCC1 | 84%
78 | Cc1cc(C)cc(OCC(=O)Nc2c(C(=O)c3ccccc3)oc3ccccc23)c1 | 92%
79 | COc1ccc(Cn2c(=O)c3ccccc3n3c(-c4ccc(C)cc4)nnc23)cc1 | 90%
80 | N#Cc1cn(CC(=O)NCc2ccccc2)c2ccccc12 | 87%
81 | CCOc1ccc(CN2CCN(C(=O)c3ccco3)CC2)cc1 | 77%
82 | CC(=O)Nc1ccc(Nc2ncnc3c2c(-c2ccccc2)cn3-c2ccc(C)c(Cl)c2)cc1 | 68%
83 | Cc1ccccc1NC(=O)C(=O)NCC(c1ccc2c(c1)OCO2)N1CCN(c2ccccc2)CC1 (stereo not drawn) | 73%
84 | CCC(=O)N1CCc2cc(CNC(=O)c3ccc(F)cc3)ccc21 | 73%
85 | COc1ccc(F)cc1S(=O)(=O)NCCc1sc2nc(-c3ccc(F)cc3)nn2c1C | 90%
86 | Cc1cc(C)c2c(=O)cc(CSCC(=O)Nc3ccccc3Cl)[nH]c2c1 | 90%
87 | Cc1ccc(C)c(-n2c(CCC(=O)O)ccc2-c2ccc(Cl)cc2)c1 | 75%
88 | COc1ccccc1C(=O)Nc1c(C(=O)N2CCN(c3ccccc3F)CC2)oc2ccccc12 | 92%
